# Source: article PMC7819943, “Rice protein-binding microarrays: a tool to detect cis-acting elements near promoter regions in rice”
# In all, about 35,000 sequences were measured (“fluorescence intensity (a.u.)”: median about 10,000, highest 2% from about 52,000 on). The sample as a whole holds a higher share of the highest values than the screen did.
# Molecular target: T1, OsWOX13 (Oryza sativa, UniProt Q5QMM3 1-267)
# T1 sequence: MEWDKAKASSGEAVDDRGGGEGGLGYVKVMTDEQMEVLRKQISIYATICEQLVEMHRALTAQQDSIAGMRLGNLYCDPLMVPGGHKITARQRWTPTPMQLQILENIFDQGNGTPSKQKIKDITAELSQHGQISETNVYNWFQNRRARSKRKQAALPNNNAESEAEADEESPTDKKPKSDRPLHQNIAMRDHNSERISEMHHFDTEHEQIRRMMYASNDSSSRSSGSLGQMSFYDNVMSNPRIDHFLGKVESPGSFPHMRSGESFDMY
# Assay: protein-binding microarray (RPBM); PBS, 2% BSA, 51.3 ng/ul salmon testes DNA, 50 uM zinc acetate, 200 nM TF, 25 C, 1 h; high values mean tight binding
# Conditions: protein: recombinant; tags: N-terminal polyhistidine and DsRed monomer fusion (pET32a); label: CyDye5-dUTP incorporated in the synthesized complementary strand; 3' TTTTT single-stranded linker to array surface; dsDNA, one strand shown
# How it was run: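 The binding signal is fluorescence intensity per array feature (arbitrary units). Readings came from an Axon 4000B scanner after a washed, 2% BSA-blocked, double-stranded custom Agilent array had been incubated for 1 h at 25 °C with 200 nM protein and 50 µM zinc acetate. The protein was a Ni–NTA-purified transcription factor fused N-terminally to polyhistidine and DsRed, expressed in E. coli BL21-CodonPlus.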
row,Sequence,binding signal
1,AACCAATCACGTCGCAGATAAGGCCTGACAGGTGTGCCCCCGGAGTCACCTAGTGCAG,32700 fluorescence intensity (a.u.)
2,CGTGAGTGAAATTTTAATTACGTGTACATATAGGGGAGTACGGAGTCACCTAGTGCAG,20500 fluorescence intensity (a.u.)
3,GATTTTGATAGGAATGTAAGTATAAAACAGAGGATTGTAACGGAGTCACCTAGTGCAG,3360 fluorescence intensity (a.u.)
4,ATATAATAATAGATAGATAGATAGATAGATAGATAGATAGCGGAGTCACCTAGTGCAG,49300 fluorescence intensity (a.u.)
5,GATAACGTGGCCAAATTATATCAGACGTTCATGTTTAGATCGGAGTCACCTAGTGCAG,5800 fluorescence intensity (a.u.)
6,TTATTCAGATAATTTGATGATGATGAAAGCAGAAGCTTTGCGGAGTCACCTAGTGCAG,8570 fluorescence intensity (a.u.)
7,TATTAAGTCTAATTAATCCATGATTAGCCTATGTGATGCTCGGAGTCACCTAGTGCAG,15300 fluorescence intensity (a.u.)
8,CACGAAATTAATTTAGCTCTACATCCGTTCTGTTTATGAACGGAGTCACCTAGTGCAG,8960 fluorescence intensity (a.u.)
9,GTATTAATCATGTTTTATCATCTAACAACAACGAAAATACCGGAGTCACCTAGTGCAG,7970 fluorescence intensity (a.u.)
10,AATTAATTTGTCATTAGTAAATGTTTACTGTAGCACCACACGGAGTCACCTAGTGCAG,42000 fluorescence intensity (a.u.)
11,TGCATGAATTGATCAACAAGACAAAAGTTACAAAACATGTCGGAGTCACCTAGTGCAG,4160 fluorescence intensity (a.u.)
12,AGCTCTGATTGAATTAGCTAATTATGGTTGCACGTCTAAGCGGAGTCACCTAGTGCAG,59600 fluorescence intensity (a.u.)
13,GTCATGTGATTGATGATTCAGCATCCCTTGAGGCTCAGTGCGGAGTCACCTAGTGCAG,53600 fluorescence intensity (a.u.)
14,ACTAGACAATTTGAATTTACAACTATATATACTCCCAATCCGGAGTCACCTAGTGCAG,3250 fluorescence intensity (a.u.)
15,TCGCTTTGATTGACACTAAGAACCTCGCTGCGCATCTCGTCGGAGTCACCTAGTGCAG,58600 fluorescence intensity (a.u.)
16,TAGGAGATTATATTTAAATTAACTTTAAAGAGAAATCTTGCGGAGTCACCTAGTGCAG,11600 fluorescence intensity (a.u.)
17,GCACCTTTCAAATTCATCTGATTTATGCATTCTTCTGTAACGGAGTCACCTAGTGCAG,3340 fluorescence intensity (a.u.)
18,TGTGATTAAATGATTCCTCCAGTGCTATATGCCTATATAACGGAGTCACCTAGTGCAG,17500 fluorescence intensity (a.u.)
19,CCGTGCTGCATGATTGACCAAACAGACCATGTTGGTTTTGCGGAGTCACCTAGTGCAG,29000 fluorescence intensity (a.u.)
20,CCCTAAATTTCCGCGAAATCAGCAACCGAACACAGATTAGCGGAGTCACCTAGTGCAG,7110 fluorescence intensity (a.u.)
21,ACAGTGTAATTACACTATGATTGTACTGTAATTACATTTGCGGAGTCACCTAGTGCAG,44000 fluorescence intensity (a.u.)
22,CTTCTTGATTGATTTATACTAACTGCGCACACACTTTATTCGGAGTCACCTAGTGCAG,55200 fluorescence intensity (a.u.)
23,TATATATATATATATATATATATACCCACGTGAGGACGTACGGAGTCACCTAGTGCAG,31500 fluorescence intensity (a.u.)

row,Sequence,binding signal
1,GGTTTATTCAATTATGAAATTTTACTCCCCTATGTACTAACGGAGTCACCTAGTGCAG,11100 fluorescence intensity (a.u.)
2,TTATTTGTGGCTTGAAGATTGACAGCTTTTGTTGATTGCTCGGAGTCACCTAGTGCAG,9340 fluorescence intensity (a.u.)
3,ACAGACATAAATACGATTGATTAAGTAGTAGCCTAGCTAACGGAGTCACCTAGTGCAG,14600 fluorescence intensity (a.u.)
4,TAATTAATTAATTGATTGATTGATTTGAAACTGATTAATTCGGAGTCACCTAGTGCAG,56200 fluorescence intensity (a.u.)
5,TCGCTATAATTGACAGCGACCCTACCTTGGGCCACCGGACCGGAGTCACCTAGTGCAG,57100 fluorescence intensity (a.u.)
6,ATTTAATTAATATGTTAATGAGCTAATCCGTTTTCGGGACCGGAGTCACCTAGTGCAG,52300 fluorescence intensity (a.u.)
7,GCTCTATCACAAAATAAACTAGAGTTATGAAGCTGGATTTCGGAGTCACCTAGTGCAG,4850 fluorescence intensity (a.u.)
8,GGGCATAAATTTTGGTGATTTTCGGTTTTCTGAAGTTCCTCGGAGTCACCTAGTGCAG,7130 fluorescence intensity (a.u.)
9,AGAAAATTTAATCTTAAATATGGACATTACGAATGTACAACGGAGTCACCTAGTGCAG,4110 fluorescence intensity (a.u.)
10,AGCTATTAGTAGATTGGCTATAAATGAATTGGAGTTAGTACGGAGTCACCTAGTGCAG,14900 fluorescence intensity (a.u.)
11,CTGAAATTGAAGTTAAATGCTACTAGTAATAATTGTACTACGGAGTCACCTAGTGCAG,30100 fluorescence intensity (a.u.)
12,TTGACTATAATTGATTTGGATAGTTGGCTATAATAAACCTCGGAGTCACCTAGTGCAG,54500 fluorescence intensity (a.u.)
13,CTCGTTAGATTTTGATCAATGATTAGTCCAAATTATACATCGGAGTCACCTAGTGCAG,15200 fluorescence intensity (a.u.)
14,AGCTGATCTATCCAAATTGGTGAAACTAATTGTAAATTCTCGGAGTCACCTAGTGCAG,11000 fluorescence intensity (a.u.)
15,TTCGTGATTTATATAAAACATTCCCATGTTGAAACCCTAACGGAGTCACCTAGTGCAG,15400 fluorescence intensity (a.u.)
16,CCCTATCAATTACCTTCACTATCATATTAATCATTGTAGGCGGAGTCACCTAGTGCAG,24100 fluorescence intensity (a.u.)
17,CTTTAAATTTTAACTTTTGCATTGGCTTATTAGACCAACTCGGAGTCACCTAGTGCAG,4620 fluorescence intensity (a.u.)
18,ATTGATGATTGAAATTTGCTGTGCAAATCGAGAACTGAAGCGGAGTCACCTAGTGCAG,53500 fluorescence intensity (a.u.)
19,TTTATACGAAAATCAATAATTATAGCAGATATCCACAAGGCGGAGTCACCTAGTGCAG,5700 fluorescence intensity (a.u.)
20,GAGCCTAATTACGCCATGATTTGACAATGTGGTGCTACAGCGGAGTCACCTAGTGCAG,39300 fluorescence intensity (a.u.)
21,AATCAAATCATCTCATCAAAGTCCAATCCCGCTAGCTCCACGGAGTCACCTAGTGCAG,9000 fluorescence intensity (a.u.)
22,TTTACACTATAATTATATTCACTTATACATTGTAATTACACGGAGTCACCTAGTGCAG,13800 fluorescence intensity (a.u.)
